Bioassay records (PubChem BioAssay)
N-glyco inh – N-linked glycosylation inhibition | AID 588692 | actives 0.23% (n = 360,000) | D54 ERlucT glycosylation luciferase reporter, 24 h; percent of 100 nM tunicamycin response | reporter increase, % at 12.5 µM;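 active = mean luciferase reporter signal, scaled so untreated is 0 and the glycosylation-blocking control 100, at or above a set limit in every replicate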;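 also: luciferase carries N-glycosylation sites so blocking glycosylation raises the light; 0% = median of neutral control wells and 100% = median of 100 nM tunicamycin wells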
RAD54 branch – blocks human RAD54 Holliday junction branch migration | Q92698 | FAM/BHQ fluorescence | inhibition, % at 10.4 µM | actives 0.14% (n = 360,000) | AID 602329;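 active = mean normalized replicate activity at least 40 and at least half of replicates scoring 40 or more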;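 also: 0% = median of neutral control wells and 100% = median of positive control wells; inhibitors cause a drop in the FAM fluorescence signal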
Target sequence (Q92698 whole entry, looked up): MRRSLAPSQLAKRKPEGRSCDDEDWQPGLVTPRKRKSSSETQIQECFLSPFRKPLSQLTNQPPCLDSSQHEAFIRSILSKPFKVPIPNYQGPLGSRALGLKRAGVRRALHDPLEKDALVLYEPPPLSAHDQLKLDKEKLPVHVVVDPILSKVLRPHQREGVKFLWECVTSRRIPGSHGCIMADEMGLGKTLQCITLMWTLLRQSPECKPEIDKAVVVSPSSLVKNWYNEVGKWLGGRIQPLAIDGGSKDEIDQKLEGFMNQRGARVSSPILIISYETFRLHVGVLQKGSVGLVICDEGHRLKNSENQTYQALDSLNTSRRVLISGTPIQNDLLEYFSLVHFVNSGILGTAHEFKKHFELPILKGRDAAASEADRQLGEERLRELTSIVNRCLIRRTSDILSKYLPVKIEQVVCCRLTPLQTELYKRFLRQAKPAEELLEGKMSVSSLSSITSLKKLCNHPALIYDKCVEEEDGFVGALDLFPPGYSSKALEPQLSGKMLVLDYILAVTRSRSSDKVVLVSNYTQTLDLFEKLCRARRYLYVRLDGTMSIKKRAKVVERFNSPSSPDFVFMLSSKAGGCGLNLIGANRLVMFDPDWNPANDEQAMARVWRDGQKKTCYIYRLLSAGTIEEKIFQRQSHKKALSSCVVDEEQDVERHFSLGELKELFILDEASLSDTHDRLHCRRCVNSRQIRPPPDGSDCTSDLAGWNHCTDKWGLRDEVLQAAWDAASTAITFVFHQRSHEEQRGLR
miR-122 sensor – inhibitors of miR-122 in Huh7 cells; Huh7 miR-122 Renilla luciferase sensor, 48 h; neutral wells = 0, positive control = 100; actives 0.3% (n = 340,000); activation (reporter increase), % at 12.5 µM;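 active = mean replicate activation score at least 90 and every replicate individually at or above 90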;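 also: higher luciferase means less miR-122 activity so hits act as miR-122 inhibitors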
RAD52 anneal inh – inhibitors of human RAD52 DNA annealing | AID 651710 | P43351 | actives 0.46% (n = 360,000) | recombinant RAD52 DNA annealing, FRET fluorescence | inhibition, % at 18.7 µM;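 active = every replicate showing at least 50% inhibition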
DNA FID counter – counter-screen for HCV NS3 helicase inhibitors: DNA intercalator displacement; actives 0.17% (n = 290,000); AID 1845; DNA fluorescent intercalator displacement, fluorescence; inhibition, % at 7.9 µM; in the data active = inhibition above about 37%;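 also: 0% = vehicle and 100% = reference compound; higher means more ethidium bromide displaced from hairpin DNA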
NRP1-CendR mod – NRP-1/CendR interaction modulation. O14786. FAM-RPARPAR peptide binding to NRP-1, fluorescence polarization. inhibition, % at 25 µM. actives 0.85% (n = 360,000). AID 602438;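 active = inhibition or corrected inhibition above about 18%, plus a signal ratio from 0.5 to 1.5, limit read from the data, passing the limit was not always enough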
The depositor's hits bear a star; i = inactive; nt = no result given; [ ] = another dose, or the depositor's remark. A selection: hits, their analogues and other compounds. The true share with any hit is near 1.5%.

SMILES	N-glyco inh	RAD54 branch	miR-122 sensor	RAD52 anneal inh	DNA FID counter	NRP1-CendR mod
Cc1noc(C)c1NC(=O)N(C)C[C@H]1Oc2c(NC(=O)NC(C)C)cccc2C(=O)N([C@H](C)CO)C[C@@H]1C	2	-2	-2[16.7 µM]	10	nt	25*
CC1(C)CC(CCNC(=O)CCl)(c2ccccc2)CCO1 (configuration not stated)	-2	-20	0	-9	-10	26*
CCN(C[C@H]1N[C@@](CC)(C(=O)OC)[C@H]2C(=O)N(C)C(=O)[C@@H]12)S(=O)(=O)c1ccc(-c2ccccc2)cc1	-1	-13	nt	-2	nt	-4
CSc1nnc2c3cc(F)ccc3n(Cc3ccccc3)c2n1	-4	-1	164*	nt	nt	0
C[C@@H]1CN([C@H](C)CO)C(=O)c2cccc(NC(=O)Nc3ccc(C(F)(F)F)cc3)c2O[C@H]1CN(C)C(=O)Nc1ccc2c(c1)OCO2	nt	-7	3[16.7 µM]	nt	nt	nt
Nc1c(N(CCC2=CCCCC2)C(=O)COc2ccc(F)cc2Cl)c(=O)[nH]c(=O)n1Cc1ccccc1	56*	-8	-4	-15	nt	-14
COc1ccc(CNC(=O)CCNS(=O)(=O)c2ccc(Cl)cc2)cc1	-3	1	-5	-6	-10	28*
COc1ccc(-n2c(=O)[nH]cc(C(=O)Nc3ccc4c(c3)OCCO4)c2=O)cc1OC	1	12	-1	-6	-33	-4
c1ccc(C2=Nn3c(nnc3-c3n[nH]c4c3CCC4)SC2)cc1	38*	2	9	nt	-21	13
CCOC(=O)c1sc(-c2ccc(OC)cc2)cc1N	-7	-13	6	nt	-2	26*
COc1ccc(S(=O)(=O)Nc2ccc3c(c2)C(=O)N([C@@H](C)CO)C[C@H](C)[C@H](CN(C)C(=O)Nc2ccc(C(F)(F)F)cc2)OCCCC[C@@H](C)O3)cc1	nt	-6	65[16.7 µM]	-21	nt	nt
CC(C)(C)OC(=O)NCCc1n[nH]c(=S)o1	3	-5	8	-5	3	27*
O=C1C=C(N2CCOCC2)c2cccc3cccc1c23	4	1	nt	i	nt	28*
CCCN(C)C[C@H]1OCCCC[C@H](C)Oc2ccc(NS(=O)(=O)c3ccccc3)cc2C(=O)N([C@@H](C)CO)C[C@H]1C	nt	3	-1[16.7 µM]	37	nt	nt
Cc1cccc(NC(=O)Nc2cnccn2)c1C	-2	-3	nt	-1	-6	20*
COc1ccc(S(=O)(=O)N(C)C[C@@H]2OCCCC[C@@H](C)Oc3ccc(NC(=O)C4CCCCC4)cc3C(=O)N([C@@H](C)CO)C[C@H]2C)cc1	nt	-1	-11[16.7 µM]	12	nt	nt
COCc1nnc(NC(=O)C(C)C)s1	0	-5	-4	nt	4	26*
O=C(COc1ccc2c(-c3ccccc3)cc(=O)oc2c1)N[C@@H](Cc1c[nH]c2ccc(O)cc12)C(=O)O	50*	-13	0	-13	-16	-25
O=C(COc1ccc(/C=N/NC(=O)c2cc3ccccc3o2)cc1Br)Nc1ccccc1	62*	4	-3	nt	1	-22
Cc1ccc(S(=O)(=O)NC(CC(C)C)C(=O)N2CCCC2)cc1 (configuration not stated)	0	-2	8	-2	-32	5
Cc1cccc(CNc2ncnc3ccc(-c4ccoc4)cc23)c1	-12	-3	7	-10	nt	18
COc1cc(/C=C/c2onc(C)c2[N+](=O)[O-])cc(OC)c1OC	37*	nt	nt	-44	nt	1
C[C@@H]1CN([C@@H](C)CO)C(=O)CCCn2cc(nn2)CO[C@@H]1CN(C)C(=O)Nc1ccc(N2CCN(C)CC2)cc1	nt	1	3[16.7 µM]	42	nt	nt
CCS(=O)(=O)N1CCC2(CC1)CN(S(=O)(=O)c1ccccc1)[C@H](CO)c1c2c2ccc(OC)cc2n1C	nt	nt	nt	19	nt	nt
CCN(CC)S(=O)(=O)c1ccc(N=NC2=C(O)CCCC2=O)cc1	5	-15	0	-8	-9	26*
SMILES	N-glyco inh	RAD54 branch	miR-122 sensor	RAD52 anneal inh	DNA FID counter	NRP1-CendR mod
Cc1ccc2c(c1)c1c(n2CC(O)Cn2c(C)nc3ccccc32)CCCC1 (configuration not stated)	0	-8	1	41	-5	4
CC(C)c1cn(CC[C@@H]2CC[C@@H](NS(=O)(=O)Cc3ccccc3)[C@H](CO)O2)nn1	nt	-1	0[16.7 µM]	1	nt	nt
O=C1NC(c2ccccc2Cl)Nc2ccccc21 (configuration not stated)	4	-5	12	nt	-4	4
Cc1ccccc1S(=O)(=O)NCC[C@H]1CC[C@H](NC(=O)C2CCOCC2)[C@@H](CO)O1	nt	6	8[16.7 µM]	4	nt	nt
COCCCNc1cc(C)nc2ccccc12	1	4	-1	-14	0	9
OCCCn1c(C2CCCN2c2nc(-c3ccc(F)cc3)cs2)nc2cc(Cl)c(N3CCCCC3)cc21 (configuration not stated)	-2	-5	7	-12	nt	-26
O=S(=O)(c1ccc(F)cc1)N1CCCCN2[C@H](C1)[C@H](c1ccc(C#CC3CCCC3)cc1)[C@@H]2CO	nt	2	-26[16.7 µM]	12	nt	nt
CCCCOC(=O)c1ccc(NS(=O)(=O)c2cc(-c3nnnn3CC)ccc2OC)cc1	-3	-8	23	nt	-17	23*
COc1ccc(NC(=O)N(C)C[C@@H]2OCCCC[C@@H](C)Oc3ccc(NS(=O)(=O)c4ccccc4)cc3C(=O)N([C@@H](C)CO)C[C@H]2C)cc1	nt	2	-4[16.7 µM]	-64	nt	nt
Cc1ccccc1/C=N/Nc1nc2ccccc2[nH]1	-3	nt	nt	-5	14	13
O=C(C1CCCC1)N1CC[C@@H]2[C@H](CO)Nc3ccc(C4=CCCCC4)cc3[C@@H]21	nt	nt	nt	21	nt	nt
Cc1cc(=O)[nH]c(N/N=C/c2c(C)nn(-c3ccccc3)c2Cl)n1	-3	nt	-1	-12	-24	1
COc1ccc(S(=O)(=O)N(C)C[C@H]2Oc3c(NC(=O)c4nc5ccccc5s4)cccc3C(=O)N([C@H](C)CO)C[C@H]2C)cc1	nt	-1	0[16.7 µM]	8	nt	nt
Cc1cccc(NC(=S)N/N=C/c2ccc(Cl)c([N+](=O)[O-])c2)c1	3	0	1	nt	-8	27*
C#CCOCCOCCOCCNc1nc(N2CCN(C(=O)CCCCCCCCCCNC(=O)[C@@H](CCSC)n3cc(CCO)nn3)CC2)nc(N2CCN(C(=O)CCCCCCCCCCNC(=O)[C@H](CCSC)n3cc(CCO)nn3)CC2)n1	1	-5	-3	12	nt	-20
C=CCN1c2ccccc2[C@]23C[C@@H](C(=O)OC)N(C(=O)C4CCC4)C2=NC(C(=O)OC)=C(C(=O)OC)[C@H]13	4	-3	-2	-2	nt	25*
C[C@@H]1CN([C@@H](C)CO)C(=O)Cc2cc(NC(=O)Cc3cn(C)c4ccccc34)ccc2O[C@H]1CN(C)Cc1ccc(C(=O)Nc2ccccc2N)cc1	nt	0	-4[16.7 µM]	49	nt	nt
CC(=Nc1ccccc1)C1=C(O)C(Cc2cccc(F)c2)NC1=O (configuration not stated)	7	3	158*	-3	nt	-6
O=S(=O)(Cc1ccccc1)N1CC2(C1)[C@H](c1ccccc1)[C@@H](CO)N2CC1CCOCC1	nt	nt	nt	-3	nt	nt
